Measured values reported in PubChem BioAssay (NCATS).
Records with an inconclusive call do not appear. Where a call stands in place of a potency, no number is given. The source holds several records for some structures; these can differ, active in one and inactive in another. A number with no mark means an inactive call. Calls of active or inactive are those of the source. Calls come from the whole dose curve; as a rule, active = well fitted curve in the direction sought with a large enough effect; inconclusive = small, poorly fitted or top-dose-only effect, or another doubt; inactive = no such curve, though single readings can be large; an effect the other way counts as inactive or inconclusive.

Tests used:
[1] = Quantitative highthroughput screen to assess conditional lethalithy of NOMO1 cells grown in RPMI1640 with untreated serum (RPMI+s) (AID 1963876); note: nearly all actives have a fitted effect of over 35% in size; note: potency is the fitted concentration of half-maximal effect
How it was run: (§1)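 Each medium arm—HPLM with 10% dialyzed FBS, or RPMI1640 with 5 mM glucose and 10% untreated or dialyzed FBS—was screened against an 11-point, 3-fold compound titration for 48 h at 37 °C, with CellTiter-Glo luminescence as endpoint.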

[2] = Quantitative highthroughput screen to assess conditional lethalithy of NOMO1 cells grown in RPMI1640 with dialyzed fetal bovine serum (RPMI+ds) (AID 1963877); note: nearly all actives have a fitted effect of over 30% in size; note: potency is the fitted concentration of half-maximal effect; for viability: series mostly up to about 46 µM
How it was run: as §1

[3] = Quantitative highthroughput screen to assess conditional lethalithy of NOMO1 cells grown in Human Plasma-Like Medium with dialyzed fetal bovine serum (HPLM+ds) (AID 1963878); note: nearly all actives have a fitted effect of over 35% in size; note: potency is the fitted concentration of half-maximal effect
How it was run: as §1

[4] = Quantitative highthroughput screen to assess conditional lethalithy of P12 Ichikawa cells grown in Human Plasma-Like Medium with dialyzed fetal bovine serum (HPLM+ds) (AID 1963879); conditions: Potency: viability; note: nearly all actives have a fitted effect of over 35% in size; note: potency is the fitted concentration of half-maximal effect; for viability: series mostly up to about 46 µM
How it was run: as §1

[5] = Quantitative highthroughput screen to assess conditional lethalithy of P12 Ichikawa cells grown in RPMI1640 with untreated serum (RPMI+s) (AID 1963881); conditions: Potency: viability; note: nearly all actives have a fitted effect of over 35% in size; note: potency is the fitted concentration of half-maximal effect; for viability: series mostly up to about 46 µM
How it was run: as §1

[6] = Quantitative highthroughput screen to assess conditional lethalithy of SEM cells grown in RPMI1640 with unreated serum (RPMI+s) (AID 1963883); note: nearly all actives have a fitted effect of over 35% in size; note: potency is the fitted concentration of half-maximal effect
How it was run: as §1

[7] = Quantitative highthroughput screen to assess conditional lethalithy of P12 Ichikawa cells grown in RPMI1640 with dialyzed fetal bovine serum (RPMI+ds) (AID 1963880); conditions: Potency: P12-Ichikawa viability; note: nearly all actives have a fitted effect of over 35% in size; note: potency is the fitted concentration of half-maximal effect
How it was run: as §1

[8] = Quantitative highthroughput screen to assess conditional lethalithy of SEM cells grown in RPMI1640 with dialyzed fetal bovine serum (RPMI+ds) (AID 1963884); note: nearly all actives have a fitted effect of over 35% in size; note: potency is the fitted concentration of half-maximal effect; for viability: series mostly up to about 46 µM
How it was run: as §1

[9] = Quantitative highthroughput screen to assess conditional lethalithy of SEM cells grown in Human Plasma-Like Medium with dialyzed fetal bovine serum (HPLM+ds) (AID 1963882); note: nearly all actives have a fitted effect of over 35% in size; note: potency is the fitted concentration of half-maximal effect; for viability: series mostly up to about 46 µM
How it was run: as §1

[10] = Cellular viability qHTS for adrenocortical cancer (ACC) cell line SW-13 (AID 1963989); conditions: SW-13 ACC cells viability, CellTiter-Glo, 48 h; activity (max response): stronger effect = lower value; note: nearly all actives have a fitted effect of over 65% in size; note: potency is the fitted concentration of half-maximal effect;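 for activity (max response): cells grown in serum-free medium with ITS supplement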
How it was run: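 Compound titrations (up to 46 uM final, in DMSO) were applied to SW-13 cells for 48 h at 37C/5% CO2. Reading used CellTiter-Glo after 20 min at room temperature; fitted curves yielded IC50 and efficacy.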

[11] = Cellular viability qHTS for adrenocortical cancer (ACC) cell line NCI-H295R (AID 1963990); note: nearly all actives have a fitted effect of over 60% in size
How it was run: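 Readout: CellTiter-Glo luminescence, 20 min RT. Exposure: 48 h, 37C/5% CO2. Cells: NCI-H295R, ITS-DMEM serum-free. Range: up to 46 uM. Analysis: 4PL fit, IC50 plus efficacy.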

| Compound | Potency [1] | Potency [2] | Potency [3] | Potency [4] | Potency [5] | Potency [6] | Potency [7] | Potency [8] | Potency [9] | Potency [10] | activity (max response) [10] [%] | Potency [11] |
| --- | --- | --- | --- | --- | --- | --- | --- | --- | --- | --- | --- | --- |
| Nc1nc(=O)n([C@H]2CSC(CO)O2)cc1F (stereo not given in full) | inactive | inactive | inactive | inactive | inactive | inactive |  |  |  |  |  |  |
| C[C@@H](Cc1cc2c(c(C(N)=O)c1)N(CCCO)CC2)NCCOc1ccccc1OCC(F)(F)F | inactive | inactive | inactive |  | inactive | inactive | inactive | inactive |  |  |  |  |
| CCCCCCOC(=O)N=C(N)c1ccc(NCc2nc3cc(C(=O)N(CCC(=O)OCC)c4ccccn4)ccc3n2C)cc1 | 26.4 µM (active) | 26.4 µM (active) | 20.9 µM (active) | inactive |  | inactive |  |  | inactive |  |  |  |
| CCOc1ccc(Cc2cc([C@@H]3O[C@H](CO)[C@@H](O)[C@H](O)[C@@H]3O)ccc2Cl)cc1 | inactive | inactive | inactive |  | inactive | inactive | inactive | inactive |  |  |  |  |
| O=C(C=CC=Cc1ccc2c(c1)OCO2)N1CCCCC1 | inactive | inactive | inactive |  | inactive |  | inactive | inactive | inactive |  |  |  |
| CC(=O)OCC(=O)[C@@]1(O)CC[C@H]2[C@@H]3CCC4=CC(=O)C=C[C@]4(C)[C@@H]3[C@@H](O)C[C@@]21C | inactive | inactive | inactive | inactive | inactive | inactive |  | inactive |  |  |  |  |
| Cc1ccc(-c2cc(C(F)(F)F)nn2-c2ccc(S(N)(=O)=O)cc2)cc1 | inactive | inactive | inactive |  | inactive | inactive | inactive | inactive | inactive | 23.1 µM (active) | -6.62 | inactive |
| CC(C)(O)[C@H]1CC[C@@](C)([C@H]2[C@@H](O)C[C@@]3(C)[C@@H]4C[C@H](O[C@@H]5O[C@H](CO)[C@@H](O)[C@H](O)[C@@H]5O)[C@H]5C(C)(C)[C@@H](O[C@@H]6OC[C@@H](O)[C@H](O)[C@@H]6O)CC[C@@]56C[C@@]46CC[C@]23C)O1 | inactive | inactive | inactive |  | inactive | inactive | inactive | inactive | inactive |  |  |  |
| CC(Cc1ccc(O)c(O)c1)(NN)C(=O)O (stereo not given) | inactive | inactive | inactive | inactive |  |  |  |  | inactive |  | 0.463 | inactive |
| CC=CC(=O)N(CC)c1ccccc1C | inactive | inactive | inactive |  | inactive |  | inactive | inactive | inactive |  |  |  |
| O=C(N[C@H](CO)[C@H](O)c1ccc([N+](=O)[O-])cc1)C(Cl)Cl | inactive | inactive | inactive |  | 20.9 µM (active) | inactive |  | inactive |  |  | -5.45 | inactive |
| CC(C)(C)NC(=O)[C@H]1CN(Cc2cccnc2)CCN1C[C@@H](O)C[C@@H](Cc1ccccc1)C(=O)N[C@H]1c2ccccc2C[C@H]1O | inactive | inactive | inactive |  |  |  |  |  | inactive |  |  |  |
| COc1ccc2ccc(=O)oc2c1CC=C(C)C | inactive | inactive | inactive |  |  |  |  |  | inactive |  |  |  |
| Cn1cc(C=CC(=O)c2cccc(F)c2)cc1C=CC(=O)NO | inactive | inactive | inactive |  | inactive | inactive |  | inactive | inactive |  |  |  |
| COc1cc(Nc2ncc(F)c(Nc3ccc4c(n3)NC(=O)C(C)(C)O4)n2)cc(OC)c1OC | 5.9 µM (active) | 9.35 µM (active) |  | 4.18 µM (active) | 5.26 µM (active) | 1.48 µM (active) | 5.26 µM (active) | 1.66 µM (active) | 1.66 µM (active) |  |  |  |
| CCCCOCCOc1nc(-c2ccc(C(=O)O)c(F)c2)sc1C | inactive | inactive | inactive |  | inactive | inactive |  | inactive |  |  | -9.17 | inactive |
| CC[C@H](NC(=O)[C@H](C)NC)C(=O)N1C[C@@H](O)C[C@H]1Cc1c(-c2[nH]c3cc(F)ccc3c2C[C@H]2C[C@H](O)CN2C(=O)[C@H](CC)NC(=O)[C@H](C)NC)[nH]c2cc(F)ccc12 | 0.935 µM (active) | 2.35 µM (active) |  | 2.96 µM (active) | 3.32 µM (active) |  | 2.64 µM (active) |  | inactive |  |  |  |
| Nc1ncn([C@@H]2O[C@H](CO)[C@@H](O)[C@@H]2O)c(=O)n1 | 16.6 µM (active) | 7.43 µM (active) | 16.6 µM (active) |  |  |  |  | 4.69 µM (active) | 9.35 µM (active) |  |  |  |
| CON=C(C(=O)N[C@@H]1C(=O)N2C(C(=O)O)=C(Cn3ccc(=N)n3CCO)CS[C@H]12)c1csc(N)n1 | inactive | inactive |  | inactive | inactive | inactive | inactive | inactive | inactive |  |  |  |
| O=C(NCc1ccccc1)[C@H](Cc1ccccc1)NC(=O)[C@@H]1O[C@@H]1C(=O)NCCc1ccc(O)cc1 | inactive | inactive |  | inactive | inactive |  | inactive |  | inactive |  |  |  |
| CC=CC1=C(C(=O)O)N2C(=O)[C@H](NC(=O)[C@H](N)c3ccc(O)cc3)[C@@H]2SC1 | 1.18 µM (active) | 2.64 µM (active) |  | 9.35 µM (active) | 9.35 µM (active) | inactive | 13.2 µM (active) | inactive | inactive |  |  |  |
